Reference: PubChem BioAssay (NCI)
Values joined by “and” are separate entries in the source; they are usually repeats but may differ in a detail not shown here. Identical values can stand only once. The panel holds about 83,000 compounds, 20% with a hit somewhere; the sample as a whole holds those more often.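 Note: values are percent growth. 100 is the growth of untreated cells, values between 100 and 0 indicate rising inhibition; between -100 and 0 indicates cell death.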 Active and inactive are the calls of the source. The calls were made as follows: active = growth percent below 10; inactive = the rest.

What follows are compounds tested on MDA-MB-468 breast (assay: NCI-60 one-dose screen, 48 h (100 = growth as untreated, 0 = no growth, -100 = all killed)). Settings: 10 µM unless noted.
O=C(N/N=C/c1ccco1)c1[nH]c2ccc(Br)cc2c1-c1ccccc1 was tested, and the growth was 14.9% (inactive).
With COc1ccc(/C=N/C2=NNC(C)(c3ccccc3O)N2C(Cc2c[nH]c3ccccc23)C(=O)O)cc1 (stereo not given) the growth was -3.81% (active).
For N#CC1=C(N)Oc2c(c(N)nn2-c2ccccc2)C1c1ccc(Cl)cc1 (stereo not given), the growth was 117% (inactive).
CCC(CCNc1cc(OC)cc2cccnc12)CN1C(=O)c2ccccc2C1=O (stereo not given) was tested, and the growth was 7.31% (active).
For CCOc1ccc(/C=C(\C#N)c2cc3ccccc3[nH]2)cc1, the growth was 33.4% (inactive).
With CCOC(=O)c1ccc(NC2=C(Cl)C(=O)c3nc(C)ccc3C2=O)cc1 the growth was -24.6% (active).
In the case of Cn1c(Nc2ccc(C(F)(F)F)cc2)nc2cc(Oc3ccnc(-c4ncc(C(F)(F)F)[nH]4)c3)ccc21, the growth was 32.4% (inactive).
In the case of COc1cc(COC(=O)CCCCC[P+](c2ccccc2)(c2ccccc2)c2ccccc2)c(OC)c2c1OCO2, the growth was -2.4% (active).
In the case of c1ccc(CCCCc2ccc3ccccc3n2)cc1, the growth was 111% (inactive).
With N#Cc1c(-c2ccc(C(F)(F)F)cc2)c(F)c(NCCC2CCC(O)C2)n2c1nc1ccccc12 (stereo not given) the growth was 64.2% (inactive).
With COc1cc2nc(N3CCCC3)nc(NCc3ccccc3)c2cc1OC the growth was 45.2% (inactive).
In the case of O=C(CCCCCCNC(=O)C(O)(O)C(F)(F)F)Nc1ccc(-c2ccccc2)cc1, the growth was -10.5% (active).
With CCCCc1oc2ccccc2c1C(=O)c1cc(I)c(OCCN(CC)CC)c(I)c1 the growth was -87.4% (active).
For CNC(=O)c1c(NC(=O)c2ccc(C(C)C)cc2)sc2c(CN(C)C)c(O)ccc12, the growth was 86.3% (inactive).
With Brc1ccc([I+]c2ccc(Br)cc2)cc1 the growth was 21.6% (inactive).
With COc1cc(/C=C2/C=C(c3ccc(C(C)(C)C)cc3)N(CCc3ccc(S(N)(=O)=O)cc3)C2=O)cc(OC)c1OC the growth was 55.6% (inactive).
In the case of CCO/C=N/C1=C(C#N)C(c2ccc(Cl)cc2)c2c(c3ccc(C)cc3[nH]c2=O)O1 (stereo not given), the growth was 96.8% (inactive).
With O=C(NC1CCCCC1)OCc1c(COC(=O)NC2CCCCC2)c(-c2ccc(Cl)c(Cl)c2)n2c1CCC2 the growth was -61.7% (active).
For NC(=S)N/N=C/c1ccc(Cl)cc1, the growth was 97.3% (inactive).
For O=C(Cn1c(-c2ccccc2)nc2cc(Cl)c(Cl)cc21)N=Nc1c(O)[nH]c2ccc(Cl)cc12, the growth was 61.7% (inactive).
CN1CCC(=C2c3ccccc3C=Cc3ccccc32)CC1 was tested, and the growth was 36% (inactive).
Nc1nc(SCc2cccnc2)c2ncn(C3OC(CO)C(O)C3O)c2n1 (stereo not given) was tested, and the growth was 97.4% (inactive).
Cc1nc(-c2cc3ccccc3oc2=O)ccc1C(=O)/C=C/c1ccc(Cl)c(Cl)c1 was tested, and the growth was 110% (inactive).
In the case of Cc1ccc(-c2csc(NC(=O)CSc3nc(N)cc(N)n3)n2)cc1, the growth was 11.6% (inactive).
For COc1ccc(-c2nc(C#N)c(N3CCC(S(=O)(=O)N4CCOCC4)CC3)o2)cc1, the growth was 107% (inactive).
In the case of O=C1OC(c2ccccc2)C(O)=C1c1ccccc1 (stereo not given), the growth was 108% (inactive).
In the case of CC(C)Oc1ccc2cc(-c3nn(CC4CCNCC4)c4ncnc(N)c34)ccc2c1, the growth was 84.8% (inactive) and -20% (active).
In the case of COc1ccc(/C=C2\C=C(c3ccccc3)N(CCc3ccccc3)C2=O)cc1OC, the growth was 44% (inactive).
In the case of COc1cc2cc(C(=O)Nc3ccccc3)c(N)nc2cc1OC, the growth was -81.5% (active).
In the case of NC(=O)c1ccc[n+](Cc2ccccc2)c1, the growth was 98.4% (inactive).
CO[C@H]1/C=C/O[C@@]2(C)Oc3c(C)c(O)c4c(O)c(c(/C=N/N5CCN(C)CC5)c(O)c4c3C2=O)NC(=O)/C(C)=C\C=C\C(C)[C@H](O)[C@@H](C)[C@@H](O)[C@@H](C)[C@@H](OC(C)=O)[C@@H]1C (stereo not given in full) was tested, and the growth was 92.2% (inactive).
In the case of O=C1c2nsnc2C(=O)c2c(F)c(F)c(F)c(F)c21, the growth was -50.4% (active).
CN(C)CCOc1ccc(-c2nc3ccc(-c4nc5ccc(N6CCN(C)CC6)cc5[nH]4)cc3[nH]2)cc1 was tested, and the growth was 40.2% (inactive).
In the case of CC1=C([Se]CC(OC(=O)[C@@H](CO)NC(=O)OC(C)(C)C)C(=O)NC(C)(C)C)C(=O)c2ccccc2C1=O (stereo not given in full), the growth was -74.2% (active).
For COc1cc2c3c(n([C@H]4CCOC4)c(=O)c2cc1OC)-c1cc2c(cc1C3=O)OCO2, the growth was 31.3% (inactive).
OC(CCCCCCCCC(O)CN1CCc2ccccc2C1)CN1CCc2ccccc2C1 (stereo not given) was tested, and the growth was 127% (inactive).
O=C1CC(=O)N(c2ccccc2)O1 was tested, and the growth was 105% (inactive).
With C=CC[Se]C(=O)Cc1c(C)n(C(=O)c2ccc(Cl)cc2)c2ccc(OC)cc12 the growth was -37.5% (active).
CCCCN1CCCn2c1nc1c2c(=O)n(CCC)c(=O)n1CCC was tested, and the growth was 101% (inactive).
In the case of CCN(CC)CCOc1ccc2c(c1O)C(=O)c1ccccc1C2=O, the growth was 80.3% (inactive).
